Measurements as given in PubChem BioAssay (NCATS).
Records with an inconclusive call do not appear. Calls of active or inactive are those of the source. Unless noted, calls follow the shape of the dose curve; as a rule, active = well fitted curve in the direction sought with a large enough effect; inconclusive = small, poorly fitted or top-dose-only effect, or another doubt; inactive = no such curve, though single readings can be large; an effect the other way counts as inactive or inconclusive.

How the values were obtained:
[1] = Cell Viability - BJ (AID 421; calls by dose curve;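 also: potency is read from the fitted curve at half-maximal effect; cells exposed to compound for 40 hours at 37 °C before readout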); settings: BJ fibroblast viability, qHTS
Outline: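 Cytotoxicity in human BJ foreskin fibroblasts is scored as loss of cellular ATP after a 40-hour exposure, measured by luciferase luminescence. Controls are DMSO and 100 uM tamoxifen.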

[2] = Cell Viability - MRC5 (AID 434; calls by dose curve;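 also: potency is read from the fitted curve at half-maximal effect; cells exposed to compound for 40 hours at 37 °C; potency reflects cytotoxicity seen as loss of intracellular ATP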); settings: MRC5 lung fibroblast viability, qHTS
Outline: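 ATP luminescence read-out (CellTiter-Glo, 20 min RT) after 40 hr, 37 °C compound exposure of 1500 MRC5 cells/well. Data normalized to DMSO (basal) and 100 uM tamoxifen (100% inhibition); AC50 from standard Hill equation.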

[3] = Cellular Toxicity (caspase-3) HepG2 (AID 654); settings: HepG2 caspase-3 activation, luminescence; series mostly up to 92.2 µM;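 also: cells exposed to compound for 16 hours before reading; 0% = DMSO alone and 100% = caspase signal from 100 µM tamoxifen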
Outline: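 Caspase 3/7 activation is measured as a luminescence increase (aminoluciferin substrate) after 16 h compound exposure of human hepatocarcinoma HepG2 cells. AC50 values are Hill fits, scaled between DMSO baseline and 100 uM tamoxifen stimulation.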

[4] = Cellular Toxicity (caspase-3) Jurkat (AID 655); settings: Jurkat caspase-3 activation, luminescence; caspase-3 activation: at 92.2 µM (top of the series), DMSO = 0%, tamoxifen = 100%;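 also: cells exposed to compound for 16 h at 37 °C before reading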
Outline: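 Jurkat cells (5000/well) in complete medium were treated with compounds for 16 hr at 37 °C, then Caspase-Glo 3/7 luminescence was read after 20 min at room temperature. Data normalized to DMSO (basal) and 100 uM tamoxifen (100%); AC50 from Hill fit.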

[5] = Cellular Toxicity (caspase-3) SHSY5Y (AID 657); settings: SH-SY5Y caspase-3 activation; series mostly up to 91.7 µM
Outline: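 SH-SY5Y human neuroblastoma cells (1500/well) were treated with compounds for 16 h at 37 °C, then Caspase-Glo 3/7 luminescence was read after 1 h at room temperature. Data normalized to DMSO and 10 uM staurosporine; AC50 from Hill fits.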

[6] = Cellular Toxicity (caspase-3) BJ (AID 658); settings: BJ fibroblasts, luminescence; Potency: caspase-3 activation; series mostly up to 91.7 µM
Outline: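 qHTS, BJ fibroblasts, 1000 cells/well; 5 hr preincubation, 16 hr compound, 37 °C; Caspase-Glo 3/7 reagent, 1 hr RT; luminescence. DMSO = 0%, 10 uM staurosporine = 100%. Hill-equation AC50.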

[7] = Cellular Toxicity (caspase-3) MRC-5 (AID 659); settings: MRC-5 cells, luminescence, normalized: DMSO 0%, 10 µM staurosporine 100%; series mostly up to 91.7 µM
Outline: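 MRC-5 fibroblasts, 1500/well; 16 h cpd, 37 °C; Caspase-Glo 3/7, 1 h RT; lumi read. Norm: DMSO = 0%, 10 uM staurosporine = 100%. Hill-fit AC50 from qHTS conc-response.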

[8] = Cellular Toxicity (caspase-3) Mesangial (AID 660); settings: mesangial cells, normalized: DMSO 0%, 100 µM tamoxifen 100%; series mostly up to 91.7 µM;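 also: combined caspase 3 and 7 activity read by Caspase-Glo luminescence; cells exposed to compound for 16 h before the caspase read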
Outline: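 Caspase 3/7 activation measured by Caspase-Glo 3/7 luminescence (20 min, room temperature) following 16 h exposure of mesangial cells (1000/well); AC50 from Hill-equation fit, normalized to DMSO and 100 uM tamoxifen.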

[9] = Cellular Toxicity (caspase-3) SK-N-SH (AID 661); settings: SK-N-SH caspase-3 activation, qHTS, DMSO as zero, staurosporine as full; series mostly up to 91.7 µM
Outline: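 Caspase 3/7 activation was read by luminogenic substrate cleavage after 16 hour treatment of SK-N-SH cells. Signal was scaled between DMSO and 10 uM staurosporine, and concentration-response data were fitted with the Hill equation for AC50.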

[10] = Cellular Toxicity (caspase-3) Hek293 (AID 664); settings: HEK293 caspase-3 activation, DMSO = 0%, 100 µM tamoxifen = 100%; at 92.2 µM (top of the series);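 also: cells exposed to compound for 16 h at 37 °C before readout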
Outline: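 Concentration-response qHTS: caspase 3/7 activation measured by luminescent aminoluciferin substrate cleavage after 16 h compound exposure of Hek 293 cells. AC50 from Hill equation, with DMSO as basal and 100 uM tamoxifen as 100%.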

[11] = Cellular Toxicity (caspase-3) Renal Proximal Tubule (AID 667); settings: renal proximal tubule cells, primary cells freshly taken from rat; Potency: caspase-3 activation; series mostly up to 91.7 µM;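 also: cells exposed to compound for 16 hours at 37 °C before detection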
Outline: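 Primary rat proximal tubule cells, 1000/well, 5 h plating at 37 °C, then compound 16 h at 37 °C. Caspase-Glo 3/7 reagent, 1 h RT, luminescence. Normalized to DMSO (basal) and 10 uM staurosporine (100%); Hill-fit AC50.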

[12] = MultiTox-Fluor Cytotoxicity Assay - LYMP1-001 - Dead Cells (AID 946); settings: LYMP1-001 lymphoblastoid cells, dead-cell protease fluorescence; series mostly up to 92.2 µM;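 also: 0% = DMSO and 100% = tetraoctylammonium bromide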
Outline: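 Seed 2500 LYMP1-001 cells/well, incubate 5 hr at 37 C; add compound, 16 hr at 37 C; add MultiTox-Fluor reagent, 60 min RT; read dead-cell fluorescence Ex/Em=485/520. Normalize to DMSO and 15 uM tetraoctylammonium bromide.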

[13] = Cell Viability - LYMP1-002 - Assay at 16 hr (AID 948); settings: LYMP1-002 lymphoblastoid cell viability; series mostly up to 92.2 µM;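 also: 0% = DMSO alone and full effect = 92 µM tetraoctylammonium bromide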
Outline: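 Human lymphoblastoid cells (LYMP1-002), 2500/well, were preincubated 5 hr at 37 C, then exposed to compounds for 16 hr at 37 C in complete medium. Cellular ATP was read by CellTiter-Glo luminescence after 30 min at room temperature; AC50 from Hill fits.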

[14] = MultiTox-Fluor Cytotoxicity Assay - LYMP1-002 - Live Cells (AID 955); settings: LYMP1-002 lymphoblastoid live-cell protease fluorescence viability; series mostly up to 46.1 µM; also: % is scaled to controls: 0 for no effect and ±100 for the full control effect
Outline: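 After 16 h compound exposure at 37 C, live LYMP1-002 lymphoblastoid cells (2500/well) were quantified by cleavage of cell-permeant GF-AFC substrate, read at 405/510 nm after 60 min. Concentration-response fitted with Hill equation for AC50.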

[15] = Cell Viability - LYMP1-003 - Assay at 24 hr (AID 963); settings: LYMP1-003 lymphoblastoid cell viability; series mostly up to 92.2 µM;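 also: plate controls were DMSO only for no effect and tetraoctylammonium bromide positive control for full effect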
Outline: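 Concentration-response qHTS: ATP loss measured by CellTiter-Glo luminescence after 24 h compound exposure at 37 C. Cells were LYMP1-003 human lymphoblastoid, 2500 per well. AC50 derived via standard Hill equation modeling.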

[16] = Cell Viability - LYMP2-026 (AID 989); settings: LYMP2-026 lymphoblastoid cell viability, qHTS; series mostly up to 92.2 µM; also: % is scaled to controls: 0 for no effect and ±100 for the full control effect; nearly all actives have a fitted effect of over 50% in size
Outline: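 Cytotoxicity read as ATP-dependent luminescence (CellTiter-Glo, 30 min room temperature) after 24 h compound treatment at 37 C. LYMP2-026 lymphoblastoid line seeded at 2500 cells/well; AC50 derived by standard Hill equation.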

[17] = Cell Viability - LYMP1-002 - Assay at 24 hr (AID 993); settings: LYMP1-002 lymphoblastoid cells viability; series mostly up to 92.2 µM; also: % is scaled to controls: 0 for no effect and ±100 for the full control effect
Outline: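 qHTS cytotoxicity at 24 h: CellTiter-Glo ATP luminescence in lymphoblastoid line LYMP1-002 incubated with compound at 37 °C. Concentration-response modeled with the Hill equation for AC50; tetraoctylammonium bromide served as positive control.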

[18] = qHTS Assay for Identification of Small Molecule Inducers of Hypoxia Response (AID 2120; active = well fitted curve in the direction sought with a large enough effect in the signal ratio, with a control signal flat, not every such curve was filed as active; the % refers to the signal ratio; also: 0% is about no effect); settings: hypoxia response reporter cells, beta-lactamase ratio readout; series mostly up to 104 µM
Outline: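 Reporter induction read as the CCF4 blue/green (460nm/530nm) emission ratio after 2.5 h dye loading at room temperature. ME-180 HRE-beta-lactamase cells received titrated compounds for 17 h at 37 degrees Celsius; AC50 values derived.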

[19] = biological target: Peroxisome proliferator-activated receptor alpha (Homo sapiens) (UniProt Q07869); assay: qHTS assay for small molecule agonists of the peroxisome proliferator-activated receptor alpha (PPARalpha) signaling pathway (AID 651778); settings: PathHunter PPARalpha complementation, chemiluminescence, 6 h; max response: stronger effect = higher value; also: % of control where 0% means no effect
Outline: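 Enzyme-fragment complementation assay in which ligand-bound PPARalpha translocates and forms an active enzyme that generates chemiluminescence. Cells were plated overnight, exposed to compound for 6 hr at 37 C, and then given detection reagent for 60 min at room temperature.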

[20] = qHTS assay for cell viability of the p53RE-bla HCT-116 cell line (AID 743292); settings: p53RE-bla HCT-116 viability, ATP luminescence, 16 h; series mostly up to 95 µM; also: % is scaled to controls: 0 for no effect and ±100 for the full control effect; nearly all actives have a fitted effect of over 55% in size
Outline: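 After plating at 4,000 cells per well and a 5 h rest at 37 C, HCT-116 cells carrying p53RE-bla received test chemicals in DMSO. Sixteen hours later at 37 C, CellTiter-Glo was added and luminescence recorded following 30 min at room temperature.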

Peroxisome proliferator-activated receptor alpha (Homo sapiens), sequence (Q07869 whole entry, looked up, the tested form may be a part): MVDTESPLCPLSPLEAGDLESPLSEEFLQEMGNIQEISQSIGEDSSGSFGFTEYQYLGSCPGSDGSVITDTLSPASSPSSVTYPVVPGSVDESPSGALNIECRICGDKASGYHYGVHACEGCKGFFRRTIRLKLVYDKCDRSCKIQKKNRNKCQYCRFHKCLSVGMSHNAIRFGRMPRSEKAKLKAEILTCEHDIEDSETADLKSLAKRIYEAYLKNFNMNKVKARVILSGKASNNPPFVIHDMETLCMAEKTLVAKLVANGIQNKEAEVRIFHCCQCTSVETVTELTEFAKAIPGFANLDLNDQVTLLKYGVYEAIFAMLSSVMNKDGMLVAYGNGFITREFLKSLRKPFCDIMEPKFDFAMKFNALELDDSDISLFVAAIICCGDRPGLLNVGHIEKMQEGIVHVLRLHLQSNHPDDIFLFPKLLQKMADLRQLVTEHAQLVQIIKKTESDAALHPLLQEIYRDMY

CCNC(=S)NCC
inactive: Potency [1] > 92 µM | Potency [2] > 92 µM | Potency [3] | Potency [4] | Potency [5] | Potency [6] | outcome [7] | outcome [8] | outcome [9] | caspase-3 activation [10] -2.38% | Potency [11] | Potency [12] | Potency [13] | outcome [14] | Potency [15] | Potency [16] | Potency [17] | Potency [18] | max response [19] -2.88% | Potency [20]

O=C(O)/C=C/c1ccc(/C=C/C(=O)O)cc1
inactive: Potency [1] > 92 µM | Potency [2] > 92 µM | Potency [3] | Potency [4] | Potency [5] | Potency [6] | outcome [7] | outcome [8] | outcome [9] | caspase-3 activation [10] -11.2% | Potency [11] | Potency [12] | Potency [13] | outcome [14] | Potency [15] | Potency [16] | Potency [17] | Potency [18] | max response [19] -4.38% | Potency [20]

c1ccc(SCCSc2ccccc2)cc1
inactive: Potency [1] > 92 µM | Potency [2] > 92 µM | Potency [3] | Potency [4] | Potency [5] | Potency [6] | outcome [7] | outcome [8] | outcome [9] | caspase-3 activation [10] 0.456% | Potency [11] | Potency [12] | Potency [13] | outcome [14] | Potency [15] | Potency [16] | Potency [17] | Potency [18] | max response [19] 2.97% | Potency [20]

c1ccc2ncccc2c1
inactive: Potency [1] > 92 µM | Potency [2] > 92 µM | Potency [3] | Potency [4] | Potency [5] | Potency [6] | outcome [7] | outcome [8] | outcome [9] | caspase-3 activation [10] -0.104% | Potency [11] | Potency [12] | Potency [13] | outcome [14] | Potency [15] | Potency [16] | Potency [17] | Potency [18] | max response [19] -2.05% | Potency [20]

CCCCCCc1ccc(-c2ccc(C#N)cc2)cc1
inactive: Potency [1] > 92 µM | Potency [2] > 92 µM | Potency [3] | Potency [4] | Potency [5] | Potency [6] | outcome [7] | outcome [8] | outcome [9] | caspase-3 activation [10] 0.233% | Potency [11] | Potency [12] | Potency [13] | outcome [14] | Potency [15] | Potency [16] | Potency [17] | Potency [18] | max response [19] -3.23% | Potency [20]

O=c1[nH]ncc2ccccc12
inactive: Potency [1] > 92 µM | Potency [2] > 92 µM | Potency [3] | Potency [4] | Potency [5] | Potency [6] | outcome [7] | outcome [8] | outcome [9] | caspase-3 activation [10] -1.83% | Potency [11] | Potency [12] | Potency [13] | outcome [14] | Potency [15] | Potency [16] | Potency [17] | Potency [18] | max response [19] -3.48% | Potency [20]
